PubChem BioAssay (EPA / NIEHS)
The source made the active and inactive calls. Rule for the calls: active = hit-call score of the fitted dose curve at least 0.9, where 1 is the maximum; inactive = score below 0.9.

Experiments:
[1] = read-out: Vascular cell adhesion molecule 1 (VCAM1), VCAM1 (gene 7412); test: BSK_CASM3C_VCAM1: BioMAP Diversity Plus: CASM3C Assay for Vascular cell adhesion molecule 1 (VCAM1) Biomarker Activity (AID 2283055); settings: primary human coronary artery smooth muscle cells; actives raise or lower the signal;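 note: VCAM-1 protein level quantified by ELISA on the cells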
[2] = read-out: Collagen III, COL3A1 (gene 1281); test: BSK_hDFCGF_CollagenIII: BioMAP Diversity Plus: hDFCGF Assay for Collagen III Biomarker Activity (AID 2283056); settings: primary human foreskin fibroblasts; actives raise or lower the signal
In short: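 Cells: human foreskin fibroblasts, primary. Dosing followed by 24 h incubation, then ELISA for collagen III. Both increases and decreases scored relative to DMSO.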

[3] = read-out: Epidermal growth factor receptor (EGFR), EGFR (gene 1956); test: BSK_hDFCGF_EGFR: BioMAP Diversity Plus: hDFCGF Assay for Epidermal growth factor receptor (EGFR) Biomarker Activity (AID 2283057); settings: primary human foreskin fibroblasts; actives raise or lower the signal
In short: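 Primary human foreskin fibroblasts were exposed to compound for 24 h, after which cell-surface EGFR was quantified by ELISA. Activity was fitted bidirectionally against the DMSO negative control as baseline.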

[4] = read-out: Interleukin-8 (IL8), CXCL8 (gene 3576); test: BSK_hDFCGF_IL8: BioMAP Diversity Plus: hDFCGF Assay for Interleukin-8 (IL8) Biomarker Activity (AID 2283058); settings: primary human foreskin fibroblasts; actives raise or lower the signal
In short: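 IL-8 levels from compound-treated primary human fibroblasts were read by ELISA at 24 h, with DMSO serving as baseline for bidirectional fitting.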

[5] = BSK_hDFCGF_Proliferation: Cell Proliferation Assessment in the BioMAP Diversity Plus: hDFCGF Assay (AID 2283059); settings: primary human foreskin fibroblasts;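 note: curves fitted for both rise and fall of signal versus DMSO baseline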
In short: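 Primary human foreskin fibroblasts, sub-confluent; […]; 10% TCA fix, 0.1% SRB stain, A560 total protein. Gain/loss fitted bidirectionally vs DMSO control.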

[6] = read-out: Macrophage colony-stimulating factor (MCSF), CSF1 (gene 1435); test: BSK_hDFCGF_MCSF: BioMAP Diversity Plus: hDFCGF Assay for Macrophage colony-stimulating factor (MCSF) Biomarker Activity (AID 2283060); settings: primary human foreskin fibroblasts; actives raise or lower the signal
In short: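 M-CSF levels, determined by ELISA, are taken at 24 h after dosing human skin fibroblasts. Responses in either direction are fitted with DMSO serving as the baseline.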

[7] = BSK_hDFCGF_SRB: Viability Assessment in the BioMAP Diversity Plus: hDFCGF Assay (AID 2283061); settings: primary human foreskin fibroblasts;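 note: cells exposed to compound for 24 h before the read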
In short: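 Cells were dosed with test chemical, cultured 24 h, fixed with 10% TCA, then stained with 0.1% SRB and read at 560 nm. The fibroblasts were human foreskin primary cells, and DMSO served as baseline.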

[8] = read-out: TIMP metallopeptidase inhibitor 1 (TIMP1), TIMP1 (gene 7076); test: BSK_hDFCGF_TIMP1: BioMAP Diversity Plus: hDFCGF Assay for TIMP metallopeptidase inhibitor 1 (TIMP1) Biomarker Activity (AID 2283062); settings: primary human foreskin fibroblasts; actives raise or lower the signal
In short: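 Fibroblasts from human foreskin are treated with test chemical and harvested at 24 h. TIMP-1 is quantified by ELISA, and gain or loss of signal is scored against DMSO.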

[9] = read-out: Monokine induced gamma interferon (MIG), CXCL9 (gene 4283); test: BSK_hDFCGF_MIG: BioMAP Diversity Plus: hDFCGF Assay for Monokine induced gamma interferon (MIG) Biomarker Activity (AID 2283063); settings: primary human foreskin fibroblasts; actives raise or lower the signal
In short: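 MIG signal, determined by ELISA, reflects 24 h chemical exposure of human skin primary fibroblasts. DMSO serves as negative control and baseline.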

[10] = read-out: Matrix Metallopeptidase 1 (MMP1), MMP1 (gene 4312); test: BSK_hDFCGF_MMP1: BioMAP Diversity Plus: hDFCGF Assay for Matrix Metallopeptidase 1 (MMP1) Biomarker Activity (AID 2283064); settings: primary human foreskin fibroblasts; actives raise or lower the signal
In short: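 Primary human foreskin fibroblasts in the hDFCGF system were dosed with test chemical, and MMP1 was measured by ELISA 24 h later. Values come from bidirectional curve fitting against the DMSO baseline.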

[11] = read-out: Vascular cell adhesion molecule 1 (VCAM1), VCAM1 (gene 7412); test: BSK_hDFCGF_VCAM1: BioMAP Diversity Plus: hDFCGF Assay for Vascular cell adhesion molecule 1 (VCAM1) Biomarker Activity (AID 2283065); settings: primary human foreskin fibroblasts; actives raise or lower the signal;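 for AC50: VCAM-1 protein level quantified by ELISA after 24 h chemical exposure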
In short: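 Cells are dosed, cultured for 24 h, then VCAM-1 is quantified by ELISA; signal increases and decreases are both fitted relative to DMSO.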

[12] = read-out: Plasminogen activator inhibitor-1 (PAI1), SERPINE1 (gene 5054); test: BSK_hDFCGF_PAI1: BioMAP Diversity Plus: hDFCGF Assay for Plasminogen activator inhibitor-1 (PAI1) Biomarker Activity (AID 2283066); settings: primary human foreskin fibroblasts; actives raise or lower the signal
In short: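 Human foreskin fibroblasts in the hDFCGF system were dosed with compound for 24 h; PAI-1 was quantified by ELISA. Bidirectional curve fitting used DMSO as negative control and baseline.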

[13] = read-out: Intercellular Adhesion Molecule 1 (ICAM1), ICAM1 (gene 3383); test: BSK_KF3CT_ICAM1: BioMAP Diversity Plus: KF3CT Assay for Intercellular Adhesion Molecule 1 (ICAM1) Biomarker Activity (AID 2283067); settings: primary human keratinocytes with fibroblasts; actives raise or lower the signal
In short: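 Dose the keratinocyte/fibroblast co-culture, wait 24 h, measure ICAM-1 by ELISA, then fit increases or decreases against DMSO. Cytotoxicity is checked in parallel cultures by SRB total-protein staining.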

[14] = BSK_KF3CT_SRB: Viability Assessment in the BioMAP Diversity Plus: KF3CT Assay (AID 2283069); settings: primary human keratinocytes with fibroblasts;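 note: total protein by sulforhodamine B staining as a cytotoxicity measure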
In short: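 Human primary keratinocyte plus foreskin fibroblast co-culture exposed to chemicals for 24 h. Total protein measured by 0.1% sulforhodamine B staining after 10% TCA fixation, read at 560 nm; bidirectional fitting versus DMSO baseline.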

[15] = read-out: Interleukin-1 alpha (IL1a), IL1A (gene 3552); test: BSK_KF3CT_IL1a: BioMAP Diversity Plus: KF3CT Assay for Interleukin-1 alpha (IL1a) Biomarker Activity (AID 2283070); settings: primary human keratinocytes with fibroblasts; actives raise or lower the signal
In short: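 Human keratinocyte plus foreskin fibroblast primary co-culture, sampled 24 h after chemical dosing. IL-1a measured by ELISA; responses fitted bidirectionally against DMSO baseline (negative control), so gain or loss of signal both count.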

[16] = read-out: TIMP metallopeptidase inhibitor 2 (TIMP2), TIMP2 (gene 7077); test: BSK_KF3CT_TIMP2: BioMAP Diversity Plus: KF3CT Assay for TIMP metallopeptidase inhibitor 2 (TIMP2) Biomarker Activity (AID 2283071); settings: primary human keratinocytes with fibroblasts; actives raise or lower the signal
In short: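 Human primary keratinocyte/foreskin fibroblast co-culture dosed with chemical and sampled at 24 h. TIMP-2 levels quantified by ELISA; bidirectional fitting against DMSO negative control as baseline.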

[17] = read-out: Transforming growth factor beta 1 (TGFb1), TGFB1 (gene 7040); test: BSK_KF3CT_TGFb1: BioMAP Diversity Plus: KF3CT Assay for Transforming growth factor beta 1 (TGFb1) Biomarker Activity (AID 2283072); settings: primary human keratinocytes with fibroblasts; actives raise or lower the signal
In short: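 Human keratinocyte plus foreskin fibroblast primary co-culture, dosed with chemical for 24 h. TGF-b1 quantified by ELISA. Activity fitted bidirectionally against DMSO negative control as baseline.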

[18] = read-out: C-C motif chemokine 2 (Homo sapiens) (UniProt P13500); test: BSK_KF3CT_MCP1: BioMAP Diversity Plus: KF3CT Assay for Monocyte Chemoattractant Protein 1 (MCP1/CCL2) Biomarker Activity (AID 2283073); settings: primary human keratinocytes with fibroblasts; actives raise or lower the signal
In short: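 Keratinocytes and foreskin fibroblasts were co-cultured, dosed with chemical, and sampled 24 h later. MCP-1 was quantified by ELISA, and the endpoint was analyzed with bidirectional fitting using DMSO as negative control.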

[19] = read-out: Matrix Metallopeptidase 9 (MMP9), MMP9 (gene 4318); test: BSK_KF3CT_MMP9: BioMAP Diversity Plus: KF3CT Assay for Matrix Metallopeptidase 9 (MMP9) Biomarker Activity (AID 2283074); settings: primary human keratinocytes with fibroblasts; actives raise or lower the signal;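 for AC50: MMP9 protein level quantified by ELISA in the co-culture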
In short: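 Keratinocyte plus foreskin fibroblast human primary skin co-culture was dosed with chemical and MMP-9 was quantified by ELISA 24 h later. Bidirectional curve fitting used DMSO as negative control and activity baseline.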

[20] = read-out: Interferon-gamma inducible Protein 10 (IP10), CXCL10 (gene 3627); test: BSK_KF3CT_IP10: BioMAP Diversity Plus: KF3CT Assay for Interferon-gamma inducible Protein 10 (IP10) Biomarker Activity (AID 2283068); settings: primary human keratinocytes with fibroblasts; actives raise or lower the signal
In short: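 In a primary skin co-culture of keratinocytes and fibroblasts, IP-10 is quantified by ELISA at 24 h after dosing. SRB staining of parallel wells monitors overt toxicity. Curves are fitted both directions against DMSO.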

Measured: AC50

C#CCOC(=O)/C=C(C)/C=C/CC(C)CCCC(C)C (stereo not drawn)
active: [2] 12.6 µM | [6] 10 µM | [11] 5.7 µM | [12] 11.6 µM
not listed: [20]
inactive: all other assays above

C=CC(Cl)CCl (stereo not drawn)
active: [1] 0.921 µM | [5] 20.4 µM | [15] 0.0797 µM | [16] 0.181 µM | [17] 0.189 µM
not listed: [20]
inactive: all other assays above

O=S(=O)(c1ccc(Cl)cc1)c1cc(Cl)c(Cl)cc1Cl
active: [1] 0.016 µM | [2] 3.97 µM | [5] 20 µM | [16] 12.7 µM | [17] 5.16 µM | [19] 0.58 µM
not listed: [12]
inactive: all other assays above

O=C(O)COc1cc(Cl)c(Cl)cc1Cl
not listed: [20]
inactive: all other assays above

Cc1cc(Cl)ccc1OC(C)C(=O)O (stereo not drawn)
not listed: [20]
inactive: all other assays above

Oc1c(Br)cc(Br)cc1Br
active: [2] 12.1 µM | [12] 20 µM | [20] 31.6 µM | [19] 28.2 µM
not listed: [5]
inactive: all other assays above

O=C(CCl)NCO
not listed: [7]
inactive: all other assays above

CCOP(=O)(OCC)OC(=CCl)c1ccc(Cl)cc1Cl
active: [1] 33.8 µM | [2] 25.6 µM | [5] 37.4 µM | [6] 31 µM | [7] 30.8 µM | [8] 30.1 µM | [9] 30.7 µM | [10] 31.5 µM | [11] 36.8 µM | [12] 24.7 µM | [14] 35.2 µM | [16] 25.7 µM | [17] 27.1 µM | [18] 20 µM | [19] 31.9 µM
inactive: [3] | [4] | [13]

Cc1cccc(OP(=O)(Oc2cccc(C)c2)Oc2cccc(C)c2)c1
active: [6] 4.78 µM | [12] 0.0473 µM | [19] 20.3 µM
not listed: [20]
inactive: all other assays above

CC(C)=CC1C(C(=O)OCc2cccc(Oc3ccccc3)c2)C1(C)C (stereo not drawn)
active: [2] 7.5 µM | [5] 20 µM | [6] 7.43 µM | [7] 12.4 µM | [8] 12.5 µM | [11] 12.4 µM | [12] 12.5 µM | [16] 2.81 µM
not listed: [20]
inactive: all other assays above

Cc1cc(C)cc(C)c1
not listed: [20]
inactive: all other assays above

CCOC(=O)C(SP(=S)(OC)OC)c1ccccc1 (stereo not drawn)
active: [1] 20 µM | [2] 10.2 µM | [5] 26.4 µM | [6] 7.09 µM | [11] 20 µM | [17] 20 µM
not listed: [20]
inactive: all other assays above

[Cl][Sn]([c]1ccccc1)([c]1ccccc1)[c]1ccccc1
active: [1] 0.396 µM | [2] 0.5 µM | [4] 0.123 µM | [5] 0.0542 µM | [6] 0.166 µM | [7] 0.233 µM | [8] 0.158 µM | [9] 0.0855 µM | [10] 0.103 µM | [11] 0.0996 µM | [12] 0.114 µM | [13] 0.334 µM | [14] 0.183 µM | [15] 0.127 µM | [16] 0.209 µM | [17] 0.0622 µM | [18] 0.19 µM | [19] 0.0692 µM
inactive: [3]

O=[N+]([O-])c1ccc(Nc2ccccc2)cc1
not listed: [20]
inactive: all other assays above

O=[N+]([O-])c1cccc2ccccc12
not listed: [20]
inactive: all other assays above

Cc1ccc(OP(=O)(Oc2ccc(C)cc2C)Oc2ccc(C)cc2C)c(C)c1
active: [3] 3.88 µM | [5] 4.72 µM | [6] 5.48 µM | [7] 4.22 µM | [10] 10.3 µM | [12] 0.445 µM | [19] 8.84 µM
not listed: [20]
inactive: all other assays above
